6 compounds from PubChem BioAssay can be followed below.

A short description of assay [1]: rapamycin-like changes in RPL19A-GFP expression – cell-based, S. cerevisiae, multiplex flow cytometry, primary screen (AID 1862; in the data active = percent of DMSO control GFP below about 86%;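 note: lower values mimic rapamycin by blocking the RPL19A rise seen in DMSO cells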). To be noted: S. cerevisiae RPL19A-GFP strain, flow cytometry fluorescence, 3 h; at 10 µM; stronger effect = lower value. (In general: A flow cytometer gives signals particle by particle.)
Assay [2] in a line: TOR pathway GLN3 branch reporter MEP2-GFP changes – S. cerevisiae, multiplex flow cytometry, primary screen (AID 1867;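 active = GFP response, as percent of the DMSO control, above the screen-wide mean plus 3 SD, about 139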;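 note: median GFP channel fluorescence of barcode-gated MEP2-GFP cells measured by flow cytometry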). Particulars: S. cerevisiae MEP2-GFP strain, 3 h, at 10 µM, stronger effect = higher value, 100% means same as DMSO wells.
Assay [3] in a line: TOR pathway RTG branch CIT2 reporter changes – S. cerevisiae, GFP fusion, multiplex flow cytometry, primary screen (AID 1870;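 active = percent response above a set limit, the screen-wide mean plus 3 SD, cut at about 130% in these data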;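 note: barcoded CIT2-GFP strain pooled with four other GFP strains with rapamycin as positive control; median GFP fluorescence per well over plate mean of DMSO wells so 100% = DMSO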). Particulars: S. cerevisiae CIT2-GFP expression, 3 h, at 10 µM, stronger effect = higher value.
A short description of assay [4]: TOR pathway LAP4-GFP level changes – S. cerevisiae, multiplex flow cytometry, primary screen (AID 1873;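 active = GFP signal, as percent of the solvent control, above the screen mean plus 3 SD, about 149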). Particulars: S. cerevisiae LAP4-GFP expression, 3 h, at 10 µM, stronger effect = higher value.
A short description of assay [5]: yeast AGP1-GFP level changes, GLN3 branch – cell-based, multiplex flow cytometry, S. cerevisiae, primary screen (AID 1887;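 active = GFP signal above the screen-wide mean plus 3 SD, that is over about 124.5% of the solvent control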;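 note: AGP1-GFP fusion strain of S. cerevisiae within a five-strain barcoded multiplex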). To be noted: 3 h, at 10 µM, stronger effect = higher value.
A short description of assay [6]: hit retest on RPL19A-GFP reporter strain – cell-based, S. cerevisiae, flow cytometry, cherry picks, mother/daughter gates, confirmation (AID 2270;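 active = GFP response below 50% of the DMSO control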). Particulars: 3 h, at 10 µM, stronger effect = lower value, 100 = same GFP as DMSO wells.
Assay [7] in a line: yeast TOR pathway reporter LAP4-GFP change – cell-based, cherry picks, flow cytometry, mother/daughter gates, confirmation (AID 2271;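 active = GFP response above 150% of the DMSO control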;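 note: ratio of sample to DMSO plate mean so 100% equals DMSO level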). Particulars: S. cerevisiae LAP4-GFP strain, 3 h, at 10 µM, stronger effect = higher value, 100 means same as DMSO control.
The nature of assay [8]: TOR pathway reporter MEP2-GFP, retest of hits – S. cerevisiae, flow cytometry GFP, cherry picks, confirmation (AID 2272;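 active = GFP response above 150% of the DMSO control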;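 note: ratio of well signal to plate DMSO mean so 100% equals DMSO level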). To be noted: S. cerevisiae MEP2-GFP strain, 3 h, at 10 µM, stronger effect = higher value.
Assay [9] is described as follows: TOR pathway CIT2 reporter hit retest – S. cerevisiae, GFP fusion, cherry picks, mother/daughter gates, confirmation (AID 2274;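 active = GFP response above 150% of the DMSO level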). Particulars: S. cerevisiae CIT2-GFP strain, flow cytometry, 3 h, at 10 µM, stronger effect = higher value.
Assay [10] can be described thus: reduced mouse 2C T cell binding to pMHC/ICAM-1 vesicles – MLPCN validation set, flow cytometry, LFA-1/ICAM-1 modulator project, pilot screen (AID 2523).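 For vesicle binding response: mean PE anti-B7-1 fluorescence of CD8+ cells relative to row control; 100% = QL9-loaded vesicles with DMSO vehicle in the same plate row.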 Particulars: 2C mouse CD8+ T cells, at 7 µM, stronger effect = lower value; double positive events: measured here: CD8+/vesicle+ event percentage.
Setting [11] is: measured here: daughter cell gate.
The mark [12] stands for this setting: measured here: mother cell gate.
Setting [13] is: measured here: daughter cell gate response.
Setting [14] is: measured here: mother cell gate response.

Records with an inconclusive call do not appear. Active and inactive are the calls of the source.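 Rule for the calls, unless noted: active = response below a set limit, under 55% cells CD8-positive and vesicle-bound, and CD8 cells' 90th-percentile brightness under 279; inactive = the rest.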

For `COc1cccc(/C=C/C(=O)c2c(O)cc(C)oc2=O)c1O`, in assay [1], the percent of DMSO control GFP is 104% (inactive). For the same compound, the GFP response vs DMSO is 108% (inactive) in assay [2]; 184% (active) in assay [4]; 101% (inactive) in assay [6]; 104% in [6] (setting [11]); 99.7% in [6] (setting [12]); 107% (inactive) in assay [8]. In addition, the percent response of DMSO control in assay [3] was 82.5% (inactive). The GFP response, % of DMSO in assay [5] was 91.1% (inactive); in assay [9], 91.2% (inactive); in assay [9] (setting [11]), 99.1%; in assay [9] (setting [12]), 90.2%. For the same compound, the GFP response relative to DMSO in assay [7] is 165% (active); in assay [7] (setting [13]), 155%; in [7] (setting [14]), 175%. Also, in assay [10], the double positive events came to 62.2%. In addition, the vesicle binding response in [10] was 259% (inactive).
Take `CC(=O)OCC(=O)[C@H]1CC[C@H]2[C@@H]3CCC4=CC(=O)CC[C@]4(C)[C@H]3CC[C@]12C`: the percent of DMSO control GFP in assay [1] was 89.1% (inactive). Further, the GFP response vs DMSO in assay [2] is 103% (inactive); in assay [4] it was 73.2% (inactive); in assay [6] it was 95.8% (inactive); in assay [6] (setting [11]) it was 96.7%; in assay [6] (setting [12]), 96.5%; in assay [8], 97.5% (inactive). The percent response of DMSO control in assay [3] was 108% (inactive). Besides, the GFP response, % of DMSO in assay [5] is 86.3% (inactive); in assay [9], 97.8% (inactive); in assay [9] (setting [11]), 98.3%; in assay [9] (setting [12]), 99.1%. Moreover, the GFP response relative to DMSO in [7] is 103% (inactive); in [7] (setting [13]), 99.3%; in assay [7] (setting [14]) it was 106%. The double positive events in assay [10] was determined as 52.1%. Further, in [10], the vesicle binding response was 113% (inactive).
`COc1cc(/C=C/C(=O)CC(=O)/C=C/c2ccc(O)c(OC)c2)ccc1O`: the percent of DMSO control GFP in assay [1] is 117% (inactive). The GFP response vs DMSO in assay [2] is 114% (inactive); in assay [4], 114% (inactive); in assay [6] it was 105% (inactive); in [8], 111% (inactive). For the same compound, the percent response of DMSO control in assay [3] was 135% (active). Besides, the figures for the GFP response, % of DMSO in assay [5] and in assay [9] were 95.1% (inactive) and 111% (inactive), respectively. In addition, the GFP response relative to DMSO in assay [7] was 93.8% (inactive). For the same compound, in [10], the double positive events was 61.2%. Also, the vesicle binding response in [10] was 39.9% (inactive).
As to `CN(C)CCN(Cc1ccccc1)c1ccccn1`, in assay [1], the percent of DMSO control GFP was 94.8% (inactive). For the same compound, the GFP response vs DMSO is 140% (active) in assay [2]; 85.3% (inactive) in assay [4]; 96.8% (inactive) in assay [6]; 98.1% in assay [6] (setting [11]); 97.9% in assay [6] (setting [12]); 100% (inactive) in assay [8]. In assay [3], the percent response of DMSO control is 97.9% (inactive). Besides, the GFP response, % of DMSO in [5] was 93.3% (inactive); in [9], 98.3% (inactive); in [9] (setting [11]), 99.1%; in assay [9] (setting [12]), 98.5%. Moreover, the GFP response relative to DMSO is 101% (inactive) in assay [7], 99.2% in assay [7] (setting [13]) and 99.3% in assay [7] (setting [14]). Moreover, in [10], the double positive events worked out at 62.3%. The vesicle binding response in [10] is 269% (inactive).
For the compound `CCCCCCCC(=O)OCC(=O)[C@@]1(O)CC[C@H]2[C@@H]3CCC4=CC(=O)CC[C@]4(C)[C@H]3[C@@H](O)C[C@@]21C`, the percent of DMSO control GFP in assay [1] is 102% (inactive). Moreover, the GFP response vs DMSO was 107% (inactive) in [2]; 96.6% (inactive) in [4]; 96.5% (inactive) in assay [6]; 95.9% in assay [6] (setting [11]); 96.9% in assay [6] (setting [12]); 103% (inactive) in [8]. Further, the percent response of DMSO control in [3] is 98.9% (inactive). Further, the GFP response, % of DMSO was 98.3% (inactive) in [5], 93.1% (inactive) in assay [9], 94% in assay [9] (setting [11]) and 92.6% in assay [9] (setting [12]). In addition, the GFP response relative to DMSO is 94.1% (inactive) in assay [7], 92.9% in [7] (setting [13]) and 96.4% in assay [7] (setting [14]). The same compound had a double positive events in assay [10] of 58.8%. In addition, in [10], the vesicle binding response is 182% (inactive).
Turning to `CS(=O)(=O)Nc1cccc(C(=O)CC2(O)C(=O)Nc3ccc(Br)cc32)c1` (stereo unspecified), the percent of DMSO control GFP in assay [1] was 85.9% (inactive). Moreover, the GFP response vs DMSO is 150% (active) in assay [2]; 139% (inactive) in assay [4]; 101% (inactive) in assay [6]; 92.4% in [6] (setting [11]); 96.2% in assay [6] (setting [12]); 99% (inactive) in [8]. For the same compound, the percent response of DMSO control in assay [3] is 142% (active). Further, the GFP response, % of DMSO is 129% (active) in [5], 100% (inactive) in [9], 90.2% in [9] (setting [11]) and 90.7% in assay [9] (setting [12]). The GFP response relative to DMSO in assay [7] is 98.2% (inactive); in [7] (setting [13]), 95.9%; in [7] (setting [14]), 96.2%. This compound registered a double positive events in assay [10] of 57.6%. Also, the vesicle binding response in assay [10] is 34.1% (inactive).
